Test results as given in paper PMC11006913.

Assays:
Assay in all cases: PBM; 200 nM protein, PBS
Settings in all cases: dsDNA, one strand shown
[1] = molecular target: HESX1 (Homo sapiens, UniProt Q9UBX0 95-180, R165K)
[2] = molecular target: HOXB4 (Homo sapiens, UniProt P17483 148-234)
[3] = molecular target: SHOX (Homo sapiens, UniProt O15266 103-189)
[4] = molecular target: HESX1 (Homo sapiens, UniProt Q9UBX0 95-180)
[5] = molecular target: HOXB4 (Homo sapiens, UniProt P17483 148-234, V174I)
[6] = molecular target: ALX1 (Homo sapiens, UniProt Q15699 118-204, L144V)
[7] = molecular target: ALX3 (Homo sapiens, UniProt O95076 139-225, N203Q)
[8] = molecular target: SHOX (Homo sapiens, UniProt O15266 103-189, R173C)
[9] = molecular target: ALX1 (Homo sapiens, UniProt Q15699 118-204, L144R)
[10] = molecular target: ALX3 (Homo sapiens, UniProt O95076 139-225)
[11] = molecular target: PROP1 (Homo sapiens, UniProt O75360 56-141)
[12] = molecular target: HESX1 (Homo sapiens, UniProt Q9UBX0 95-180, R109Q)
[13] = molecular target: PROP1 (Homo sapiens, UniProt O75360 56-141, R99H)
[14] = molecular target: ALX3 (Homo sapiens, UniProt O95076 139-225, L168Q)
[15] = molecular target: HESX1 (Homo sapiens, UniProt Q9UBX0 95-180, P111T)
[16] = molecular target: ALX3 (Homo sapiens, UniProt O95076 139-225, L168V)
[17] = molecular target: PROP1 (Homo sapiens, UniProt O75360 56-141, F88S)
[18] = molecular target: HESX1 (Homo sapiens, UniProt Q9UBX0 95-180, F115L)
[19] = molecular target: ALX1 (Homo sapiens, UniProt Q15699 118-204)
[20] = molecular target: ALX3 (Homo sapiens, UniProt O95076 139-225, N203S)
Sequence of ALX3 (Homo sapiens, UniProt O95076 139-225, N203S) (O95076 139-225 N203S): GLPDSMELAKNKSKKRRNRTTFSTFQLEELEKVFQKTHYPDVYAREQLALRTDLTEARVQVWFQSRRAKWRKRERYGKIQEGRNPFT

Sequence of HESX1 (Homo sapiens, UniProt Q9UBX0 95-180, R165K) (Q9UBX0 95-180 R165K): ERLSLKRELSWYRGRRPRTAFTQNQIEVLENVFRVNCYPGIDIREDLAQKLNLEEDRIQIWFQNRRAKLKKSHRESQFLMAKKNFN
Sequence of HESX1 (Homo sapiens, UniProt Q9UBX0 95-180, P111T) (Q9UBX0 95-180 P111T): as the sequence (Q9UBX0 95-180 R165K) above, with P17T, K71R counted along it
Sequence of PROP1 (Homo sapiens, UniProt O75360 56-141, R99H) (O75360 56-141 R99H): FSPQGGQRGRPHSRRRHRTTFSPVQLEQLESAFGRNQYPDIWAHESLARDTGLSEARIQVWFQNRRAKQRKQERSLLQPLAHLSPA
Sequence of ALX3 (Homo sapiens, UniProt O95076 139-225) (O95076 139-225): as the sequence (O95076 139-225 N203S) above, with S65N counted along it
Sequence of ALX1 (Homo sapiens, UniProt Q15699 118-204, L144R) (Q15699 118-204 L144R): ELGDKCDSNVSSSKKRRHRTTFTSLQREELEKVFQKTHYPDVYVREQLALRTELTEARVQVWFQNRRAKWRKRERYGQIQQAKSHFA
Sequence of HESX1 (Homo sapiens, UniProt Q9UBX0 95-180, R109Q) (Q9UBX0 95-180 R109Q): as the sequence (Q9UBX0 95-180 R165K) above, with R15Q, K71R counted along it
Sequence of PROP1 (Homo sapiens, UniProt O75360 56-141, F88S) (O75360 56-141 F88S): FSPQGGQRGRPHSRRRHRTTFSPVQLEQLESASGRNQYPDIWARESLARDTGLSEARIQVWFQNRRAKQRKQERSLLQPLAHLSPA
Sequence of HESX1 (Homo sapiens, UniProt Q9UBX0 95-180, F115L) (Q9UBX0 95-180 F115L): as the sequence (Q9UBX0 95-180 R165K) above, with F21L, K71R counted along it
Sequence of ALX3 (Homo sapiens, UniProt O95076 139-225, L168Q) (O95076 139-225 L168Q): as the sequence (O95076 139-225 N203S) above, with L30Q, S65N counted along it
Sequence of ALX3 (Homo sapiens, UniProt O95076 139-225, N203Q) (O95076 139-225 N203Q): as the sequence (O95076 139-225 N203S) above, with S65Q counted along it
Sequence of ALX1 (Homo sapiens, UniProt Q15699 118-204, L144V) (Q15699 118-204 L144V): as the sequence (Q15699 118-204 L144R) above, with R27V counted along it
Sequence of SHOX (Homo sapiens, UniProt O15266 103-189, R173C) (O15266 103-189 R173C): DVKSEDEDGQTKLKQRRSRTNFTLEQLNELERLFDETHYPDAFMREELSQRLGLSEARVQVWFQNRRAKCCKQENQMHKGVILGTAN
Sequence of HESX1 (Homo sapiens, UniProt Q9UBX0 95-180) (Q9UBX0 95-180): as the sequence (Q9UBX0 95-180 R165K) above, with K71R counted along it
Sequence of PROP1 (Homo sapiens, UniProt O75360 56-141) (O75360 56-141): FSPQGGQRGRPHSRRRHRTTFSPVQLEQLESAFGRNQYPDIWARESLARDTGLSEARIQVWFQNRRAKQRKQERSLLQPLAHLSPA
Sequence of SHOX (Homo sapiens, UniProt O15266 103-189) (O15266 103-189): as the sequence (O15266 103-189 R173C) above, with C71R counted along it
Sequence of ALX1 (Homo sapiens, UniProt Q15699 118-204) (Q15699 118-204): as the sequence (Q15699 118-204 L144R) above, with R27L counted along it
Sequence of HOXB4 (Homo sapiens, UniProt P17483 148-234) (P17483 148-234): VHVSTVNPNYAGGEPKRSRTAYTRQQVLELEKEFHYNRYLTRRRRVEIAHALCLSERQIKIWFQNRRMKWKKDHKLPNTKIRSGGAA
Sequence of HOXB4 (Homo sapiens, UniProt P17483 148-234, V174I) (P17483 148-234 V174I): as the sequence (P17483 148-234) above, with V27I counted along it
Sequence of ALX3 (Homo sapiens, UniProt O95076 139-225, L168V) (O95076 139-225 L168V): as the sequence (O95076 139-225 N203S) above, with L30V, S65N counted along it

Row | Sequence | binding signal [1] | binding signal [2] | binding signal [3] | binding signal [4] | binding signal [5] | binding signal [6] | binding signal [7] | binding signal [8] | binding signal [9] | binding signal [10] | binding signal [11] | binding signal [12] | binding signal [13] | binding signal [14] | binding signal [15] | binding signal [16] | binding signal [17] | binding signal [18] | binding signal [19] | binding signal [20]
1 | AATTAATC | 11.9 upbm affinity estimate (log intensity, higher = more binding, comparable within an allelic series) | 13.2 upbm affinity estimate (log intensity, higher = more binding, comparable within an allelic series) | 11.9 upbm affinity estimate (log intensity, higher = more binding, comparable within an allelic series) | 12 upbm affinity estimate (log intensity, higher = more binding, comparable within an allelic series) | 13.9 upbm affinity estimate (log intensity, higher = more binding, comparable within an allelic series) | 11.9 upbm affinity estimate (log intensity, higher = more binding, comparable within an allelic series) | 8.39 upbm affinity estimate (log intensity, higher = more binding, comparable within an allelic series) | 9.4 upbm affinity estimate (log intensity, higher = more binding, comparable within an allelic series) | 11.6 upbm affinity estimate (log intensity, higher = more binding, comparable within an allelic series) | 12.5 upbm affinity estimate (log intensity, higher = more binding, comparable within an allelic series) | 11.2 upbm affinity estimate (log intensity, higher = more binding, comparable within an allelic series) | 9.36 upbm affinity estimate (log intensity, higher = more binding, comparable within an allelic series) | 11.1 upbm affinity estimate (log intensity, higher = more binding, comparable within an allelic series) | 10.6 upbm affinity estimate (log intensity, higher = more binding, comparable within an allelic series) | 10.7 upbm affinity estimate (log intensity, higher = more binding, comparable within an allelic series) | 10.2 upbm affinity estimate (log intensity, higher = more binding, comparable within an allelic series) | 7.81 upbm affinity estimate (log intensity, higher = more binding, comparable within an allelic series) | 7.79 upbm affinity estimate (log intensity, higher = more binding, comparable within an allelic series) | 12.3 upbm affinity estimate (log intensity, higher = more binding, comparable within an allelic series) | 8.52 upbm affinity estimate (log intensity, higher = more binding, comparable within an allelic series)
2 | CAATTATC | 13 upbm affinity estimate (log intensity, higher = more binding, comparable within an allelic series) | 13 upbm affinity estimate (log intensity, higher = more binding, comparable within an allelic series) | 11.8 upbm affinity estimate (log intensity, higher = more binding, comparable within an allelic series) | 13.1 upbm affinity estimate (log intensity, higher = more binding, comparable within an allelic series) | 13.6 upbm affinity estimate (log intensity, higher = more binding, comparable within an allelic series) | 11.7 upbm affinity estimate (log intensity, higher = more binding, comparable within an allelic series) | 8.4 upbm affinity estimate (log intensity, higher = more binding, comparable within an allelic series) | 9.58 upbm affinity estimate (log intensity, higher = more binding, comparable within an allelic series) | 11.4 upbm affinity estimate (log intensity, higher = more binding, comparable within an allelic series) | 12.5 upbm affinity estimate (log intensity, higher = more binding, comparable within an allelic series) | 11.5 upbm affinity estimate (log intensity, higher = more binding, comparable within an allelic series) | 9.41 upbm affinity estimate (log intensity, higher = more binding, comparable within an allelic series) | 11.7 upbm affinity estimate (log intensity, higher = more binding, comparable within an allelic series) | 10.6 upbm affinity estimate (log intensity, higher = more binding, comparable within an allelic series) | 11.4 upbm affinity estimate (log intensity, higher = more binding, comparable within an allelic series) | 10.1 upbm affinity estimate (log intensity, higher = more binding, comparable within an allelic series) | 7.73 upbm affinity estimate (log intensity, higher = more binding, comparable within an allelic series) | 8 upbm affinity estimate (log intensity, higher = more binding, comparable within an allelic series) | 12.3 upbm affinity estimate (log intensity, higher = more binding, comparable within an allelic series) | 8.56 upbm affinity estimate (log intensity, higher = more binding, comparable within an allelic series)
3 | CTCAATTA | 12.7 upbm affinity estimate (log intensity, higher = more binding, comparable within an allelic series) | 13.1 upbm affinity estimate (log intensity, higher = more binding, comparable within an allelic series) | 12 upbm affinity estimate (log intensity, higher = more binding, comparable within an allelic series) | 12.7 upbm affinity estimate (log intensity, higher = more binding, comparable within an allelic series) | 13.8 upbm affinity estimate (log intensity, higher = more binding, comparable within an allelic series) | 11.8 upbm affinity estimate (log intensity, higher = more binding, comparable within an allelic series) | 8.29 upbm affinity estimate (log intensity, higher = more binding, comparable within an allelic series) | 9.56 upbm affinity estimate (log intensity, higher = more binding, comparable within an allelic series) | 11.5 upbm affinity estimate (log intensity, higher = more binding, comparable within an allelic series) | 12.5 upbm affinity estimate (log intensity, higher = more binding, comparable within an allelic series) | 11.5 upbm affinity estimate (log intensity, higher = more binding, comparable within an allelic series) | 9.12 upbm affinity estimate (log intensity, higher = more binding, comparable within an allelic series) | 11.6 upbm affinity estimate (log intensity, higher = more binding, comparable within an allelic series) | 10.5 upbm affinity estimate (log intensity, higher = more binding, comparable within an allelic series) | 11.2 upbm affinity estimate (log intensity, higher = more binding, comparable within an allelic series) | 9.95 upbm affinity estimate (log intensity, higher = more binding, comparable within an allelic series) | 7.64 upbm affinity estimate (log intensity, higher = more binding, comparable within an allelic series) | 7.72 upbm affinity estimate (log intensity, higher = more binding, comparable within an allelic series) | 12.4 upbm affinity estimate (log intensity, higher = more binding, comparable within an allelic series) | 8.43 upbm affinity estimate (log intensity, higher = more binding, comparable within an allelic series)
4 | CTAATTAG | 14 upbm affinity estimate (log intensity, higher = more binding, comparable within an allelic series) | 13.6 upbm affinity estimate (log intensity, higher = more binding, comparable within an allelic series) | 13.6 upbm affinity estimate (log intensity, higher = more binding, comparable within an allelic series) | 13.7 upbm affinity estimate (log intensity, higher = more binding, comparable within an allelic series) | 14.2 upbm affinity estimate (log intensity, higher = more binding, comparable within an allelic series) | 12.5 upbm affinity estimate (log intensity, higher = more binding, comparable within an allelic series) | 8.69 upbm affinity estimate (log intensity, higher = more binding, comparable within an allelic series) | 11.1 upbm affinity estimate (log intensity, higher = more binding, comparable within an allelic series) | 12.1 upbm affinity estimate (log intensity, higher = more binding, comparable within an allelic series) | 13 upbm affinity estimate (log intensity, higher = more binding, comparable within an allelic series) | 12.4 upbm affinity estimate (log intensity, higher = more binding, comparable within an allelic series) | 10.9 upbm affinity estimate (log intensity, higher = more binding, comparable within an allelic series) | 12.6 upbm affinity estimate (log intensity, higher = more binding, comparable within an allelic series) | 11.6 upbm affinity estimate (log intensity, higher = more binding, comparable within an allelic series) | 12.5 upbm affinity estimate (log intensity, higher = more binding, comparable within an allelic series) | 11.3 upbm affinity estimate (log intensity, higher = more binding, comparable within an allelic series) | 8.3 upbm affinity estimate (log intensity, higher = more binding, comparable within an allelic series) | 8.53 upbm affinity estimate (log intensity, higher = more binding, comparable within an allelic series) | 13.2 upbm affinity estimate (log intensity, higher = more binding, comparable within an allelic series) | 8.81 upbm affinity estimate (log intensity, higher = more binding, comparable within an allelic series)
